This is a sample that favours compounds with a hit; in the whole collection about 13% have one here.
HADH2_inh: qHTS Assay for Inhibitors of HADH2 (Hydroxyacyl-Coenzyme A Dehydrogenase, Type II); 3-hydroxyacyl-CoA dehydrogenase type-2 (Homo sapiens), Q99714; recombinant HADH2, NADH fluorescence, beta-hydroxybutyryl-CoA; Potency, µM (series often up to 57.1 µM), inactives show at the highest dose activity change, negative = inhibition, hits mostly inhibitors; 73,000 tested, 3.4% active; also: potency is read from the fitted curve at half-maximal effect; % is scaled to controls: 0 for no effect and ±100 for the full control effect; nearly all actives have a fitted effect of over 60% in size
Target sequence (Q99714 whole entry, looked up, one chain of several): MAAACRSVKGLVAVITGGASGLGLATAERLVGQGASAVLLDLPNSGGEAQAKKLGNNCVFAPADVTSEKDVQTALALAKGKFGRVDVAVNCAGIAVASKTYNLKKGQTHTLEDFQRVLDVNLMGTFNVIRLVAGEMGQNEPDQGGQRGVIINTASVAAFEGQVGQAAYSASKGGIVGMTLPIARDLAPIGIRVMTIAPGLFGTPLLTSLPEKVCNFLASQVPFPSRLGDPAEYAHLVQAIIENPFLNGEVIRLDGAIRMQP
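His-tagged recombinant enzyme from E. coli, 20 nM, preincubated 15 min RT with compound; reaction started with 1 mM NAD+ and 90 uM beta-hydroxybutyryl-CoA in 100 mM Tris-HCl pH 9.0. NADH fluorescence (ex 360/em 450) read over 4 min; last-minus-first difference.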
AID923: qHTS Assay for Allosteric/Competitive Inhibitors of Caspase-1: Spectroscopic Profiling in AFC Spectral Region. Potency, µM (doses to about 57.5 µM), inactives show at the highest dose fluorescence increase, hits mostly activators. compound fluorescence, AFC spectral region (405/520 nm). AID 923, 2007. 75,000 tested, 1.1% active; also: potency is read from the fitted curve at half-maximal effect; 0% is about no effect
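Baseline compound fluorescence (AFC region, 405 nm ex/520 nm em) taken from the intercept of kinetic reads with 50 nM caspase-1 and 5 uM Ac-WEHD-AFC; normalized to an on-plate AFC standard curve; compounds titrated up to 57 uM.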
HSD17B_inhib: qHTS Assay for Inhibitors of HSD17B4, hydroxysteroid (17-beta) dehydrogenase 4 | Potency, µM (doses to about 57.1 µM), for the others: at the highest dose activity change, negative = inhibition, usual class: inhibitors | recombinant HSD17B10, NADH fluorescence kinetic | 75,000 tested, 7.6% active | AID 893, 2007 | 3-hydroxyacyl-CoA dehydrogenase type-2 (Homo sapiens), Q99714;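 also: the protocol describes HADH2 (HSD17B10) and not the HSD17B4 of the title; potency is read from the fitted curve at half-maximal effect; % is scaled to controls: 0 for no effect and ±100 for the full control effect; nearly all actives have a fitted effect of over 70% in size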
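20 nM HADH2, pH 9.0 Tris/Tween; cpd preinc 15 min RT; start w/ 1 mM NAD+ + 90 uM b-hydroxybutyryl-CoA; kinetic fluor ex360/em450 q30s x 4 min; delta last-first.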
4MU_fluor: qHTS Assay for Spectroscopic Profiling in 4-MU Spectral Region; 59,000 tested, 11% active; compound autofluorescence, 340/450 nm, 4-MU equivalents; stronger effect = higher value; max dye-equivalent concentration, M; in the data active = max dye-equivalent concentration above about 10 nM; inconclusive = mostly about 1.1 nM to 9.6 nM
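Compounds in 100 mM Tris, pH 8.0, incubated 15 min at room temperature, then fluorescence read at 340 nm excitation/450 nm emission. Signal converted to 4-MU dye-equivalent concentration using an on-plate six-point 4-MU standard curve.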
USP2a_inhib: qHTS Assay for Inhibitors of Ubiquitin-specific Protease USP2a | USP2a enzymatic assay, qHTS inhibition | Potency, µM (doses to about 38.3 µM), for inactives: at the top dose activity change, negative = inhibition, actives largely listed as inhibitors | 60,000 tested, 0.1% active | AID 927, 2007; also: potency is read from the fitted curve at half-maximal effect; nearly all actives have a fitted effect of over 60% in size
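20 nM USP2 core + cpd, 30 min RT; add 20 nM Ub-PLA2/20 uM NBD C6-HPC; read Ex460/Em535 at 0 h and 2.5 h. Normalized to NEM; qHTS curve fit/classification.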
A350_fluor: qHTS Assay for Spectroscopic Profiling in A350 Spectral Region; Compound autofluorescence, 340/450 nm, Alexa 350 dye-equivalents; stronger effect = higher value; max dye-equivalent concentration, M; 59,000 tested, 11% active; AID 590, 2007; in the data active = max dye-equivalent concentration above about 10 nM; inconclusive = mostly about 1.1 nM to 9.6 nM
* = called active by the depositor; i = inactive; u = inconclusive; x = no result shown; ! = not active in a repeat; [ ] = remark or other dose. Unless noted, calls follow the shape of the dose curve; as a rule, active = well fitted curve in the direction sought with a large enough effect; inconclusive = small, poorly fitted or top-dose-only effect, or another doubt; inactive = no such curve, though single readings can be large; an effect the other way counts as inactive or inconclusive.

SMILES HADH2_inh AID923 HSD17B_inhib 4MU_fluor USP2a_inhib A350_fluor
O=C(O)CN1CCN(CC(=O)O)CC(=O)[O][Hg][O]C(=O)C1 2µM* 1%[11.5_µM] 0.16µM* i x u
CC[C@@]1(O)C(=O)OCc2c1cc1n(c2=O)Cc2cc3ccccc3nc2-1 3.2µM*! 2% 7.9µM* 4.7e-06M* -4% 5.3e-06M*
CN(C)CCCc1c[nH]c2ccccc12 6%[11.4_µM] 0%[11.5_µM] 12%[11.4_µM] i x i
NC(=O)CI 16µM* -3% u i 25µM* i
CN(N=O)c1ccc(O)c(O)c1 1.6µM* -4% 4µM* i 13µM* i
CC(C)C#N 3% -1% 4% x x x
CC[C@]1(OC(=O)CN)C(=O)OCc2c1cc1n(c2=O)Cc2cc3ccccc3nc2-1 110%[11.4_µM] 6%[11.5_µM] 4µM* 5.8e-06M* x 6.5e-06M*
CCOc1ccccc1-n1c(O)c(C=Nc2ccc(N(CC)CC)cc2)c(=O)[nH]c1=O x x x i x i
CCN(CC)c1ccc(N=Cc2c(O)n(-c3ccccc3C)c(=O)[nH]c2=O)cc1 x x x 1.6e-06M* x 1.7e-06M*
COc1ccc(C(=O)N2CCCC2=O)cc1 -1% -1% 2% 2.2e-08M*! -5% 2.5e-08M*!
CC(C)[C@@]1(NC(=O)[C@@H]2C=C3c4cccc5[nH]cc(c45)C[C@H]3N(C)C2)O[C@@]2(O)[C@@H]3CCCN3C(=O)[C@H](Cc3ccccc3)N2C1=O x x x 2.9e-08M* x 3.2e-08M*
CC[C@@]1(O)C(=O)OCc2c1cc1n(c2=O)Cc2cc3c(NC(=O)CN)cccc3nc2-1 3.2µM* 5%[11.5_µM] 3.2µM* 2.9e-07M* x 3.7e-07M*
Oc1ccc(Cl)cc1Cl u -1% -2% x x x
